This passage reports growth results from PubChem BioAssay (NCI).

About 83,000 compounds went through this panel and 20% of them were active in at least one assay; those are over-represented in the sample as a whole.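 Treatment: one concentration, 48 hours, 96-well format. Scoring: percent growth, with anything below 10 considered active.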 Values without a mark were called inactive. Active and inactive are the calls of the source.

Among the test systems are NCI-H23 lung; NCI-H226 lung; NCI-H322M lung; HOP-62 NSCLC; NCI-H460 lung; HOP-92 NSCLC; NCI-H522 lung; A549/ATCC NSCLC; 786-0 renal.
Assay in all cases: NCI-60 one-dose screen, 48 h (100 = growth as untreated, 0 = no growth, -100 = all killed)
Holding throughout (details): 10 µM unless noted

For `O=C(CCCn1c(=O)c2sc3ccccc3c2n2nnc(-c3ccccc3)c12)NCCc1cnc[nH]1`, the growth in the experiment with NCI-H23 lung is -20.4% (active); in the experiment with NCI-H226 lung, 105%; in the experiment on NCI-H322M lung it was -13.7% (active); in the experiment with HOP-62 NSCLC, -59.8% (active); in the experiment on NCI-H460 lung it was -44.1% (active); in the experiment on HOP-92 NSCLC, -54.5% (active). Also, the growth in the experiment with NCI-H522 lung is -71.9% (active); in the experiment with A549/ATCC NSCLC, -45.7% (active); with 786-0 renal, -77.7% (active).

As for `CC(C)C[C@H](NC(=O)[C@@H](Cc1ccccc1)n1ccc(Nc2ccccc2)cc1=O)B(O)O`, the growth with NCI-H23 lung is 6.41% (active); with NCI-H226 lung, -72% (active); in the experiment on NCI-H322M lung, 43.5%; in the experiment with HOP-62 NSCLC, -21.6% (active); with NCI-H460 lung, 8.89% (active); with HOP-92 NSCLC it was -31.4% (active). Moreover, the growth with NCI-H522 lung was -53.7% (active); with A549/ATCC NSCLC, 17%; with 786-0 renal, 17.2%.

Regarding `COc1cccc2cc(-c3cc4ccccc4[nH]3)/c(=N/C(=S)Nc3ccccc3)oc12`, the growth with NCI-H23 lung was 61.8%; with NCI-H226 lung, 69.9%; in the experiment on NCI-H322M lung, 84%; with HOP-62 NSCLC it was 18.5%; in the experiment with NCI-H460 lung, 69.3%; in the experiment with HOP-92 NSCLC it was 5.47% (active). In addition, the figures for the growth in the experiment on NCI-H522 lung, in the experiment on A549/ATCC NSCLC and in the experiment with 786-0 renal were 88.1%, 91.4% and 59.4%, respectively.

On to `O=c1[nH]c2ccccc2cc1-c1nnc(Cc2ccccc2)o1`, for which the growth in the experiment on NCI-H23 lung was 74.7%; in the experiment on NCI-H226 lung, 85.3%; in the experiment on NCI-H322M lung, 92.3%; in the experiment with HOP-62 NSCLC it was 82.6%; with NCI-H460 lung, 92.2%; with HOP-92 NSCLC it was 76.2%. Besides, the results for the growth in the experiment on NCI-H522 lung, in the experiment with A549/ATCC NSCLC and with 786-0 renal were 71.2%, 83.3% and 58.3%, respectively.

For `O=c1oc2cc(OS(=O)(=O)c3ccccc3)c(Cl)cc2c2c1CCCCCC2`, the growth with NCI-H23 lung was 80.1%; with NCI-H226 lung, 81.7%; in the experiment on NCI-H322M lung, 95.4%; in the experiment with HOP-62 NSCLC, 118%; in the experiment on NCI-H460 lung, 96.1%; in the experiment with HOP-92 NSCLC, 65.7%. The growth was 73.2% in the experiment on NCI-H522 lung, 88.2% with A549/ATCC NSCLC and 87.7% with 786-0 renal.

As for `Nc1c(C(=O)Nc2ccccc2)sc2nc3c(cc12)CCCCC3`, the growth with NCI-H23 lung was 36.6%; in the experiment on NCI-H226 lung, 27.3%; with NCI-H322M lung it was 21.3%; in the experiment on HOP-62 NSCLC, 7.61% (active); in the experiment on NCI-H460 lung, 6.63% (active); with HOP-92 NSCLC, -4.43% (active). Also, the growth was 30.2% with NCI-H522 lung, 18.4% with A549/ATCC NSCLC and 15.7% with 786-0 renal.

With `CC[C@]1(O)C[C@@H]2CN(Cc3c([nH]c4ccccc34)[C@@](C(=O)OC)(c3cc4c(cc3OC)N(C)[C@H]3[C@@](O)(C(=O)OC)[C@H](OC(C)=O)[C@]5(CC)[C@@H]6C[C@@H]6CN6CC[C@]43[C@@H]65)C2)C1`, the growth was 25.7% with NCI-H23 lung; 50.2% with NCI-H226 lung; 44.7% with NCI-H322M lung; 38.8% with HOP-62 NSCLC; 6.73% (active) in the experiment with NCI-H460 lung; -12% (active) in the experiment on HOP-92 NSCLC. Also, the growth with NCI-H522 lung is -20.3% (active); in the experiment with A549/ATCC NSCLC, 22.2%; with 786-0 renal, 21.4%.

Regarding `O=C(/C=C/CN1CCOCC1)Nc1cc2c(Nc3ccc(F)c(Cl)c3F)ncnc2cc1OCCOC(F)F`, the growth is 69.2% in the experiment with NCI-H23 lung; 70% with NCI-H226 lung; 8.76% (active) in the experiment with NCI-H322M lung; 51.2% in the experiment on HOP-62 NSCLC; 49.4% in the experiment with NCI-H460 lung; -8.94% (active) in the experiment with HOP-92 NSCLC. For the same compound, the growth is 8.53% (active) in the experiment on NCI-H522 lung, 40.5% in the experiment with A549/ATCC NSCLC and 38.9% in the experiment with 786-0 renal.

On to `COc1cccc(-c2nc3sccn3c2-c2ccnc(NCCCNS(=O)(=O)c3ccc(F)cc3)n2)c1`, for which the growth is 16.2% in the experiment with NCI-H23 lung; 13.7% in the experiment on NCI-H226 lung; 64.7% in the experiment with NCI-H322M lung; 82.4% in the experiment with HOP-62 NSCLC; 40.3% in the experiment with NCI-H460 lung; 61.5% in the experiment with HOP-92 NSCLC. Also, the growth was 14% with NCI-H522 lung, 41.6% with A549/ATCC NSCLC and 44.1% in the experiment with 786-0 renal.

With `O=S(=O)(NCCCNc1cc(-c2cn(-c3ccccc3)nc2-c2cccc(O)c2)ccn1)c1ccc(Br)cc1`, the growth was 25.2% in the experiment with NCI-H23 lung; 22.2% in the experiment on NCI-H226 lung; 20.7% with NCI-H322M lung; 15.8% in the experiment with HOP-62 NSCLC; 5.69% (active) in the experiment with NCI-H460 lung; -5.67% (active) in the experiment with HOP-92 NSCLC. Besides, the growth in the experiment on NCI-H522 lung is 25.6%; with A549/ATCC NSCLC it was 17.4%; in the experiment with 786-0 renal, -9.38% (active).

Regarding `Cc1oc2nc[nH]c(=O)c2c1C(=O)/C=C/c1ccc(Cl)cc1`, the growth is 39.7% with NCI-H23 lung; 94% in the experiment with NCI-H226 lung; 45.2% in the experiment on NCI-H322M lung; 6.15% (active) in the experiment with HOP-62 NSCLC; 21% with NCI-H460 lung; -4.23% (active) in the experiment with HOP-92 NSCLC. Besides, the growth is 17.5% in the experiment on NCI-H522 lung, 31.7% in the experiment on A549/ATCC NSCLC and 29.7% with 786-0 renal.

As to `COc1ccc(/C=N/NC(=O)Cn2c(Cc3cccc4ccccc34)nc3ccccc32)cc1`, the growth in the experiment on NCI-H23 lung is 90.3%; in the experiment with NCI-H226 lung, 92.7%; in the experiment on NCI-H322M lung, 84.5%; in the experiment with HOP-62 NSCLC, 89.3%; in the experiment with NCI-H460 lung, 106%; in the experiment with HOP-92 NSCLC, 101%. For the same compound, the growth in the experiment on NCI-H522 lung was 77.7%; in the experiment with A549/ATCC NSCLC, 95%; in the experiment with 786-0 renal, 102%.

For `N#CC1=C(N)OC2=C(C(=O)CCC2)C1c1ccco1` (stereo unspecified), the growth with NCI-H23 lung is 97.1%; in the experiment with NCI-H226 lung, 103%; in the experiment with NCI-H322M lung it was 99.1%; with HOP-62 NSCLC it was 91.3%; in the experiment on NCI-H460 lung, 110%; with HOP-92 NSCLC it was 106%. Further, the growth in the experiment on NCI-H522 lung is 92.7%; with A549/ATCC NSCLC, 101%; in the experiment on 786-0 renal, 101%.

For the compound `CCN(CC)S(=O)(=O)c1ccc2[nH]c(=O)cc(C(=O)Nc3ccc(OC)cc3OC)c2c1`, the growth with NCI-H23 lung was 97.8%; with NCI-H226 lung, 100%; with NCI-H322M lung, 116%; in the experiment on HOP-62 NSCLC, 105%; with NCI-H460 lung, 123%; in the experiment on HOP-92 NSCLC, 77.8%. The growth with NCI-H522 lung was 105%; in the experiment on A549/ATCC NSCLC it was 110%; in the experiment on 786-0 renal, 107%.
